Experimental data published in ChEMBL document CHEMBL3988442, “University of Dundee, Small-Polar-MMV Screening Library” (2021).
Out of some 69,000 compounds screened, about 950 (1.4%) showed an effect of 50% or more. The entries come from a sample that favours strong results as a whole.

System: Mycobacterium tuberculosis
Test: Cornell M. t heat shock assay; also: in the data most compounds retested in dose-response had high values
Type: functional, organism-based
Set-up: dose or concentration left out as unconfirmed

Structure (SMILES)	Percent Effect [%]
Cc1nsc(NCCNS(=O)(=O)c2ccccc2)n1	-4.682
O=C(N[C@@H]1CN(Cc2ccoc2)C[C@@H]2CCCO[C@@H]21)C1CCC1	51.5
O=c1oc2ccccc2n1CCN(CC1CCOC1)C1CC1 (stereo not drawn)	-26.82
CC(c1cccc(F)c1)N1CCN(Cc2nccn2C)CC1 (stereo not drawn)	-12.42
Cn1cc(-c2nc(CN3CCc4c(ncn4C)C3)cs2)cn1	-15.5
O=C(O)C(F)(F)F.O=C1CO[C@@H]2CN(CC3CCOCC3)C[C@H]2N1CC1CC1	-5.405
CCOC(=O)N1CCN(C(=O)c2cc(-c3ccccc3F)on2)CC1	9.54
Cc1ccc(C(=O)N2CCN3C[C@H](Oc4cccnc4)C[C@H]3C2)cn1.O=C(O)C(F)(F)F.O=C(O)C(F)(F)F.O=C(O)C(F)(F)F	-27.6
CCc1ccc(C(=O)N2CCN(CC(C)O)CC2)o1 (stereo not drawn)	14.22
Cc1cc(NC(=O)NCCc2ccccc2)n(C)n1	-19.68
COC(C(=O)NCc1c(C)nc2cc(=O)[nH]n2c1C)c1ccccc1 (stereo not drawn)	5.148
Cc1cc(C(=O)N2CC[C@]3(C[C@@H](OCc4ccccn4)CO3)C2)c(C)o1.O=C(O)C(F)(F)F	38.17
O=C(N[C@H]1CCCC[C@@H]1O)c1cccc(-c2nc3ccccc3[nH]2)c1	55.91
COCCN1C[C@H]2CC[C@@H]1CN(CC(=O)Nc1ccn(C)n1)C2	-13.49
Cl.Cl.NCC1[C@H]2CN(Cc3ccccc3F)C[C@@H]12 (stereo partly drawn)	-12.63
CCN1CCn2c(C)cnc2C12CCN(C(=O)c1ccco1)CC2.O=C(O)C(F)(F)F.O=C(O)C(F)(F)F	-2.925
CNC(=O)c1cccc(C2CNCCN2C(=O)c2cccc(F)c2)c1.Cl (stereo not drawn)	-24.93
CC(C)CC(NC(=O)c1ccco1)c1nnc2ccccn12 (stereo not drawn)	66.07
Cc1ccccc1CN1CCCC1c1cncc(Nc2nncs2)n1 (stereo not drawn)	103.1
Cc1cc(C(=O)N2CCO[C@H]3[C@H](OCCN(C)C)CC[C@@H]32)c(C)[nH]1.O=C(O)C(F)(F)F	-25.69
O=C(NCCc1c[nH]c2ccccc12)C1CCC(Cn2cnnn2)CC1 (stereo not drawn)	2.28
O=C(CC1CC1)N1CCc2ncc(CN3CCOCC3)n2CC1.O=C(O)C(F)(F)F	2.118

Structure (SMILES)	Percent Effect [%]
CC(Cn1cccn1)NC(=O)Nc1ccc(F)cc1 (stereo not drawn)	97.32
CNC(=O)C1CCN(Cc2nc(-c3ccc(SC)cc3)oc2C)C1 (stereo not drawn)	12.81
O=C(Nc1ccc(N2CCCCC2)nc1)N1CCc2sccc2C1	18.45
COc1cc(CN(CCCN(C)C)Cc2ccccn2)cc2c1OCO2.O=C(O)CC(O)(CC(=O)O)C(=O)O	-27.2
Cc1nn(C)c2nc(-c3ccccn3)nc(NC[C@@H]3CCCO3)c12	93.55
COc1ncccc1CN1C[C@H]2C[C@@H](C(=O)NCC3CC3)N(C)[C@H]2C1.O=C(O)C(F)(F)F.O=C(O)C(F)(F)F.O=C(O)C(F)(F)F	-0.5017
O=S(=O)(C1CC1)N1CCc2ncnc(-c3ccsc3)c2CC1	-2.171
Cn1ncc2ccc(C3CCCN(Cc4cccs4)C3)nc21 (stereo not drawn)	13.99
CC1CCN(C(=O)[C@H]2CC[C@@H]3[C@@H](CCN3Cc3nccs3)O2)CC1.O=C(O)C(F)(F)F	-10.06
CC(C)OCc1nn(C)c2c1CN(Cc1cccs1)CC2.O=CO	3.631
O=C(O)C1(Oc2ccc(Cl)cc2)CCN(C2CCOCC2)CC1	51.75
c1ccc(-c2nc(CNCCn3cccn3)cs2)cc1	37.88
Cc1cc(C)n(CCCn2cncc2-c2ccc3c(c2)CC(C)N3C)n1.Cl (stereo not drawn)	79.43
O=C(O)C(F)(F)F.O=C(O)C(F)(F)F.c1cc(COC[C@]23COC[C@H]2CN(CC2CCC2)C3)ccn1	-30
COC(=O)C1CCN(C(=O)c2nnc3ccc(C)cc3n2)CC1	15.86
Cc1nc(CN2CCCC(N(C)CCc3cccs3)C2)no1 (stereo not drawn)	86.93
CC(C)Cc1cc(C(=O)NC(C)(C)c2nnc(N)s2)n(C)n1	18.34
Fc1ccc(CN2C[C@@H]3OCCN(CC4CCCO4)[C@@H]3C2)cc1.O=C(O)C(F)(F)F.O=C(O)C(F)(F)F (stereo partly drawn)	-48.55
Cc1ccc(CNC(c2ccccc2)c2nccn2C)cc1C (stereo not drawn)	103.6
O=C(Cn1cccnc1=O)NC(Cc1cccs1)c1ccccn1 (stereo not drawn)	-7.839
Cc1ccc(O[C@@H]2C[C@H]3CN(Cc4nccn4C)CCN3C2)cc1.O=C(O)C(F)(F)F.O=C(O)C(F)(F)F	-24.79
CN(C)C(=O)Cc1ccccc1NCc1cccc(F)c1F	-10.01

Structure (SMILES)	Percent Effect [%]
CSc1ccc(CNC(c2ccccc2F)c2nccn2C)cc1.Cl (stereo not drawn)	112.7
CC(C)N1CCc2nnc(COc3cncnc3)n2CC1.O=C(O)C(F)(F)F	-11.8
CCO[C@H]1COC[C@@H]1NC(=O)c1c[nH]nc1C1CCCCC1	-8.48
CC(C)NC(=O)CC1COC2(CCN(Cc3ccccc3)CC2)C1.O=C(O)C(F)(F)F (stereo not drawn)	-5.683
O=C(Nc1nc2c(s1)CCC2)NC1CCCC1	7.852
Cc1cc(C(=O)N2CCN(c3nc4c(C(C)C)cccc4s3)CC2)on1	-0.7761
CN1CCC(c2nc3ccc(-c4ccccc4)cn3n2)CC1.O=C(O)C(F)(F)F	-24.93
c1cc(-c2cncnc2)cc(-c2ccn(CC3CCNC3)n2)c1 (stereo not drawn)	8.343
Cc1noc([C@]23COC[C@H]2CN(C(=O)CN(C)C)C3)n1.O=C(O)C(F)(F)F	15.78
Cc1ccc(Cl)cc1N1CCC(CNC(=O)Cn2cccn2)C1 (stereo not drawn)	6.122
Cc1nc(C)n(CC2CCCN2CC(=O)Nc2cc(C(C)C)no2)n1 (stereo not drawn)	-40.94
CC(C)NC(=O)[C@@H]1C[C@@H]2CCN(Cc3ccoc3)C[C@H]2O1.O=C(O)C(F)(F)F	43.76
CN(Cc1cn2c(n1)CN(c1ncc(F)cn1)CC2)Cc1ccco1.O=C(O)C(F)(F)F.O=C(O)C(F)(F)F	8.494
CCN1CC2(CC1=O)CN(Cc1ccsc1)CCN(C(=O)C(C)C)C2.O=C(O)C(F)(F)F (stereo not drawn)	-8.211
CC(C)N(C)Cc1cnc2n1CCN(S(=O)(=O)c1ccccc1)C2.O=C(O)C(F)(F)F	-26.7
COC[C@@H]1CCC[C@@]12CN(Cc1ccc(C)s1)CCO2.O=C(O)C(F)(F)F	-18.91
O=C(O)C(F)(F)F.O=C(O)C(F)(F)F.c1csc(CN2C[C@@H]3COC[C@]3(COCc3ccncc3)C2)c1	-17.61
CCOCC1CN(C(=O)c2cc(C)oc2C)Cc2c1cnn2C.O=C(O)C(F)(F)F (stereo not drawn)	38.21
CCS(=O)(=O)N1CCC2(CCCN(Cc3ccc(F)c(F)c3)C2=O)C1 (stereo not drawn)	-4.443
Cc1cccc(=O)n1CCCNc1nc(N(C)C)nc2c1CCNC2	44.77
Cc1cnc(N2CCC3(CCN(Cc4csc(C)n4)C3=O)C2)nc1.O=C(O)C(F)(F)F (stereo not drawn)	-3.389
O=C(NC1CC1)[C@H]1C[C@H]2OCC[C@H]2N(Cc2cccnc2)C1.O=C(O)C(F)(F)F.O=C(O)C(F)(F)F	0.4638

Structure (SMILES)	Percent Effect [%]
CCn1c(CN(C)Cc2csc(C)n2)nc2cc(F)ccc21	69.38
CN(C)C(=O)C1OC2(CCNCC2)c2ccccc21.O=C(O)C(F)(F)F (stereo not drawn)	-39.36
O=C(NCCn1ccnc1)c1cccc(Br)c1	24.48
COc1ccccc1CN1CC(OC)CN(C(=O)CC(C)C)CC1=O (stereo not drawn)	-13.24
CC(C)c1nnc2n1CC(CNCc1cccnc1)CC2 (stereo not drawn)	-38.13
COCC(=O)NCc1cc(=O)n2c(n1)CN(CC1CC1)CCC2.O=C(O)C(F)(F)F	0.2802
O=C(O)C(F)(F)F.c1csc(NCc2n[nH]c3c2CCN(CC2CC2)C3)n1	-23.28
CSc1[nH]nc(NC(=O)c2ccccc2)c1C#N	-4.998
CCOC(=O)c1n[nH]cc1-c1cncn1CCCn1nc(C)cc1C.Cl	8.544
Cc1ccc(CNC2CCCc3c2cnn3Cc2ccccc2)s1.Cl (stereo not drawn)	52.93
Cc1cc(C)n(CC2CCCN2CC(=O)Nc2cc(C(C)C)no2)n1 (stereo not drawn)	66.41
Cl.O=C(c1ccccc1)N1CCC2(CC1)CNc1c(F)cccc12	9.544
CCN1CCOCC12CCN(c1cnccn1)CC2.O=C(O)C(F)(F)F	-4.677
O=C(O)C(F)(F)F.O=C(O)C(F)(F)F.O=C1COC2(CCN(Cc3ccncc3)CC2)CN1c1ccccc1	-2.605
CCN(CCN(C)C)c1nc(CCN)nc2sc(C)c(C)c12	91.54
Cc1cc(C)cc(Nc2nc(C)cc(=O)n2CC(=O)NC(C)C)c1	5.735
CCN(C)c1ncnc2c1CCN(Cc1ccsc1)CC2.O=C(O)C(F)(F)F.O=C(O)C(F)(F)F	-17.94
CCOc1ccc(C(=O)N2CCN(c3nccn3C)CC2)cc1.Cl	-17.36
COCCn1cc2c(n1)C(CNC(=O)c1cc(C)[nH]c1C)OCC2 (stereo not drawn)	38.13
CCc1[nH]c2c(CNC(=O)C3CNC(=O)C3)cc(C)cc2c1C (stereo not drawn)	7.867
O=C(NCC1CCCCC1)N1C[C@H]2C[C@H](C(=O)N3CCCC3)[C@@H](C1)O2	-29.22
Cc1ccc(N2CC[C@@H]3[C@@H]2CCN3C(=O)Cc2ccsc2)nn1.O=C(O)C(F)(F)F	8.036
